Here are results for 14 compounds from PubChem BioAssay.

Calls of active or inactive are those of the source.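 Rule for the calls, unless noted: active = fluorescence slope after compound addition differing from the mean of all screened samples at 99.7% confidence, in either direction; inactive = the rest.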

Assay [1] can be described thus: inhibitors of TNFa-induced NFkB p65 translocation, primary screen, imaging, HUVEC, MLSMR starter and 10KST1 sets (AID 438;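 active = inhibition above 20% together with a positive visual image hit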;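 note: compound added about 3h40 before a 20 min TNFalpha stimulation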;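 for inhibition: signal is the nuclear over cytoplasmic p65 intensity ratio per well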). To be noted: HUVEC TNFa-induced p65 nuclear translocation; cell count: measured here: nuclei count (cytotoxicity indicator), at 2.08 µM; inhibition: at 2 µM, stronger effect = higher value, 0% TNFa-plus-vehicle, 100% no-TNFa wells.
Assay [2] in a line: reduction of polyQ htt aggregates in cells – imaging, exon1htt(103Q)mCFP cells, high-content imaging, primary screen (AID 483;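 active = visual image review flags a hit and inhibition of aggregation exceeds 20%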;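 note: compound exposure lasted 3 days before fixation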;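 for nuclei count: percent of the per-plate median nuclei count of sample wells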). To be noted: exon1htt(103Q)mCFP cell line, aggregate imaging, at 2 µM; inhibition of aggregation: stronger effect = higher value; nuclei count: measured here: cell count, toxicity.
Assay [3] in a line: endothelial E-selectin expression blockers – imaging, HUVEC, immunofluorescence, MLSMR starter and 10KST1 sets, primary screen (AID 487;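 active = visually confirmed hit in the image check and inhibition above 20%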;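 for inhibition: signal is fraction of cell area covered by stained E-selectin grains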;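 for nuclei count: 100% = median nuclei count of all wells on the same plate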). To be noted: HUVEC TNFalpha-induced E-selectin immunofluorescence imaging, at 2 µM; inhibition: stronger effect = higher value; nuclei count: measured here: cell number, toxicity.
For assay [4], the target named is Voltage-gated potassium channel subunit beta-2 (Rattus norvegicus) (UniProt P62483). As to the kind of experiment: inhibitors of rat Kvbeta2 reductase activity – biochemical, NADPH fluorescence, primary screen (AID 622;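 active = fluorescence slope higher than the sample average by over 3 SD, cut at about -0.22 in these data, passing the limit was not always enough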;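 note: slope of raw intensity against log time taken from 70 to 1610 s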). As to conditions: recombinant KvBeta, 4-cyanobenzaldehyde reduction, at 10 µM, stronger effect = higher value.
Voltage-gated potassium channel subunit beta-2 (Rattus norvegicus), sequence (P62483 whole entry, looked up): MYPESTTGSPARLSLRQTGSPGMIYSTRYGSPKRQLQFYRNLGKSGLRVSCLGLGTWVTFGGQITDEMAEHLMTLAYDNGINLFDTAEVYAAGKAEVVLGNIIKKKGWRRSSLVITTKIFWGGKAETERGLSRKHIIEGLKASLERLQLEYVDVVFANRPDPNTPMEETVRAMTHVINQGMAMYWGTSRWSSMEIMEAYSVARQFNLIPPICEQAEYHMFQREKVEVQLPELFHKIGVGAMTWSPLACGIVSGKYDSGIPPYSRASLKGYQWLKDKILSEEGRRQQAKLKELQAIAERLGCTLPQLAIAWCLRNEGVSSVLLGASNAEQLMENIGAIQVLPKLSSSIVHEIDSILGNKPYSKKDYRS
The target is the same in assay [5]. Put plainly: enhancers of rat Kvbeta2 NADPH turnover – biochemical, NADPH fluorescence, primary screen (AID 623;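 active = NADPH fluorescence slope more negative than the mean of all samples by about 3 SD, 99.7% confidence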;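 note: fluorescence intensity change per second fitted from 20 to 320 s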). As to conditions: Recombinant KvBeta, NADPH fluorescence decrease slope, 10 min; at 10 µM; stronger effect = lower value.
The target in assay [6] is Alpha-2C adrenergic receptor (Homo sapiens) (UniProt P18825). As to the kind of experiment: compounds altering alpha2C-coupled GIRK flux – cell-based, HEK293 alpha2C/GIRK1/2, thallium flux, primary screen (AID 624).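 Note: slope of fluorescence ratio to pre-addition baseline per second over 15 to 24 s.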 As to conditions: thallium flux BTC fluorescence, at 10 µM, actives lie on both sides.
Alpha-2C adrenergic receptor (Homo sapiens), sequence (P18825 whole entry, looked up): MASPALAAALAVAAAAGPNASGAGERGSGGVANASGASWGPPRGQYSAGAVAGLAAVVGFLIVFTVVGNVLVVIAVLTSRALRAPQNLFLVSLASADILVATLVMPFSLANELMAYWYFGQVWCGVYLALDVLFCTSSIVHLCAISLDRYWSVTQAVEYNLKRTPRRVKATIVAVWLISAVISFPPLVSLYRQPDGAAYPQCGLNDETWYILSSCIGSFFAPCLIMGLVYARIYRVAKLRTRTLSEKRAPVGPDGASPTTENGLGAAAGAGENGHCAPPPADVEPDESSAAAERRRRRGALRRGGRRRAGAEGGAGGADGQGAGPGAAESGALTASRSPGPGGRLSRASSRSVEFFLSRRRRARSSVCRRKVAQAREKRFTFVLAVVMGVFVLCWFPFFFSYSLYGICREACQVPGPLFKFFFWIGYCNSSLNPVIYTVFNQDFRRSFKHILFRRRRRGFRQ
Assay [7] can be described thus: blockers of RIG-like receptor reporter activation – cell-based, Sendai virus stimulus, luciferase, 10K MLSCN set, TLR/RLR signaling modifier project, primary screen (AID 602276;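 active = inhibition at or above 50% at 10 µM; inactive = inhibition below 50%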;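 note: firefly luciferase from ISG56 promoter only with Renilla not read in this screen; 0% = Sendai virus plus DMSO and 100% = medium plus DMSO without virus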). To be noted: HEK293 RL24 IRF3 luciferase reporter, at 10 µM, stronger effect = higher value.
The nature of assay [8]: TLR3 IRF3 reporter activation blockers – cell-based, poly I:C stimulus, luciferase, 10K MLSCN set, primary screen (AID 602277;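 active = inhibition of the reporter signal at or above 50%; inactive = inhibition below 50%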). As to conditions: HEK293-TLR3 RL24 IRF3 luciferase reporter, at 10 µM, stronger effect = higher value.

With `Cc1ccc(-n2ncc3c(N4CCCC(C)C4)ncnc32)c(C)c1` (centres undefined), the cell count in assay [1] turned out to be 558. The inhibition in assay [1] was 8% (inactive); in assay [3], 3.1% (inactive); in assay [7] it was -57.7% (inactive); in assay [8], -125% (inactive). Besides, the inhibition of aggregation in assay [2] was 10.5% (inactive). The nuclei count worked out at 85.8% in assay [2] and 93.2% in assay [3]. Also, the fluorescence slope in assay [4] was -0.527 (inactive). Also, in assay [5], the NADPH fluorescence slope was -3.3e-05 (inactive). Moreover, the slope in assay [6] is 0.00664 (inactive).
For `Cn1c(SCC(=O)Nc2ccc3c(c2)OCO3)nnc1-c1cnccn1`, the cell count in assay [1] is 656. Besides, the inhibition is 6.5% (inactive) in assay [1], 46.9% (inactive) in assay [3], 12.5% (inactive) in assay [7] and 24.2% (inactive) in assay [8]. Moreover, in assay [2], the inhibition of aggregation was 3.7% (inactive). For the same compound, the nuclei count was determined as 94.2% in assay [2] and 91.7% in assay [3]. The fluorescence slope in assay [4] was -0.366 (inactive). In assay [5], the NADPH fluorescence slope is -5.5e-05 (inactive). Moreover, the slope in assay [6] was 0.00395 (inactive).
As to `CCCC(=O)Nc1cnc(NC(=O)c2cccc(F)c2)cc1C`, the cell count in assay [1] was 465. Also, the inhibition is 14.1% (inactive) in assay [1], 46% (inactive) in assay [3], -24.4% (inactive) in assay [7] and -162% (inactive) in assay [8]. The inhibition of aggregation in assay [2] is 6.6% (inactive). Besides, the results for the nuclei count in assay [2] and in assay [3] were 95.6% and 103%, respectively. In addition, the fluorescence slope in assay [4] is -0.563 (inactive). Moreover, in assay [5], the NADPH fluorescence slope is 4e-05 (inactive). In addition, the slope in assay [6] was 0.00559 (inactive).
For the compound `COc1ccc(C(=O)Nc2ccccc2C(=O)NCCN2CCOCC2)cc1`, the cell count in assay [1] came to 462. Besides, the inhibition in assay [1] is -2.2% (inactive); in assay [3] it was -23.5% (inactive); in assay [7], -23.4% (inactive); in assay [8] it was -25.1% (inactive). Besides, in assay [2], the inhibition of aggregation was -3.2% (inactive). The nuclei count in assay [2] was 98.2%; in assay [3], 103%. For the same compound, the fluorescence slope in assay [4] was -0.429 (inactive). Further, the NADPH fluorescence slope in assay [5] is -1.1e-05 (inactive). Moreover, the slope in assay [6] is 0.00486 (inactive).
For `C=CCn1c(-c2ccc(OC)cc2)nc2ccccc21`, the cell count in assay [1] was found to be 386. Besides, the inhibition is -3.5% (inactive) in assay [1], -24.9% (inactive) in assay [3], -24.1% (inactive) in assay [7] and -54.6% (inactive) in assay [8]. Further, the inhibition of aggregation in assay [2] is 1% (inactive). The nuclei count stood at 96.1% in assay [2] and 86.4% in assay [3]. For the same compound, the fluorescence slope in assay [4] is -0.488 (inactive). In assay [5], the NADPH fluorescence slope is -4.7e-05 (inactive). For the same compound, in assay [6], the slope was 0.0046 (inactive).
For `O=C(C1CCCN(S(=O)(=O)c2cnc[nH]2)C1)N1CCN(c2ccc(Cl)cc2)CC1` (centres undefined), the cell count in assay [1] came out at 566. Besides, the inhibition was 8% (inactive) in assay [1], -71.3% (inactive) in assay [3], -6.86% (inactive) in assay [7] and 0.571% (inactive) in assay [8]. Moreover, the inhibition of aggregation in assay [2] is -31.8% (inactive). Besides, the nuclei count stood at 103% in assay [2] and 123% in assay [3]. The fluorescence slope in assay [4] is -0.523 (inactive). Also, the NADPH fluorescence slope in assay [5] was 3.4e-05 (inactive). Further, the slope in assay [6] was 0.00672 (inactive).
Regarding `CCOc1ccc(NS(=O)(=O)c2ccc(OCC(=O)N3CCCC3)cc2)cc1`, the cell count in assay [1] turned out to be 422. The inhibition in assay [1] is -15.4% (inactive); in assay [3] it was -56.1% (inactive); in assay [7] it was 8.25% (inactive); in assay [8], 13.9% (inactive). Besides, the inhibition of aggregation in assay [2] is 43.4% (active). For the same compound, the nuclei count in assay [2] amounted to 98.7%; in assay [3], 169%. Also, the fluorescence slope in assay [4] is -0.465 (inactive). In assay [5], the NADPH fluorescence slope is -4.2e-05 (inactive). The slope in assay [6] is 0.00531 (inactive).
On to `CCOC(=O)C1(c2ccccc2)NC(c2ccc(N(C)C)cc2)C2C(=O)N(C)C(=O)C21` (centres undefined), for which, in assay [1], the cell count is 450. Also, the inhibition was -4% (inactive) in assay [1], -87.1% (inactive) in assay [3], 14.4% (inactive) in assay [7] and 22.7% (inactive) in assay [8]. The inhibition of aggregation in assay [2] is 3.8% (inactive). Also, the nuclei count was 116% in assay [2] and 93.2% in assay [3]. Besides, the fluorescence slope in assay [4] is -0.31 (inactive). Moreover, the NADPH fluorescence slope in assay [5] is -6.3e-05 (inactive). In addition, in assay [6], the slope is 0.00476 (inactive).
As to `COc1ccc(C(=O)NCCc2nnc(SCc3nc4ccccc4c(=O)[nH]3)n2C)cc1`, the cell count in assay [1] was determined as 357. Besides, the inhibition in assay [1] is -6.6% (inactive); in assay [3], -85.5% (inactive); in assay [7] it was 18.2% (inactive); in assay [8], 18.8% (inactive). Further, the inhibition of aggregation in assay [2] is -8.1% (inactive). Further, the nuclei count was 101% in assay [2] and 112% in assay [3]. In addition, in assay [4], the fluorescence slope was -0.501 (inactive). In assay [5], the NADPH fluorescence slope was -3.6e-05 (inactive). For the same compound, the slope in assay [6] is 0.00496 (inactive).
`C=C(Cl)COC(=O)[C@H]1C2C=CC(C2)C1C(=O)O` (some centres undefined): in assay [1], the cell count came out at 347. For the same compound, the inhibition in assay [1] was -5% (inactive); in assay [3] it was -29.7% (inactive); in assay [7], -6.49% (inactive); in assay [8], 2.25% (inactive). Also, the inhibition of aggregation in assay [2] is -18.6% (inactive). The nuclei count in assay [2] came to 96.9%; in assay [3] it was 124%. In addition, the fluorescence slope in assay [4] was -0.435 (inactive). For the same compound, the NADPH fluorescence slope in assay [5] was 5.3e-05 (inactive). Besides, the slope in assay [6] was 0.00591 (inactive).
As to `Cc1nnc(SCc2nc3ccccc3s2)n1-c1ccccc1`, in assay [1], the cell count was found to be 394. Further, the inhibition in assay [1] is -1% (inactive); in assay [3] it was -324% (inactive); in assay [7], 13.8% (inactive); in assay [8], -17.5% (inactive). The inhibition of aggregation in assay [2] is -14.1% (inactive). Further, the nuclei count was 83.9% in assay [2] and 153% in assay [3]. Further, the fluorescence slope in assay [4] is -0.317 (inactive). In addition, the NADPH fluorescence slope in assay [5] was 7.5e-06 (inactive). Besides, the slope in assay [6] was 0.005 (inactive).
Regarding `O=C1N2c3ccccc3CCc3cccc(c32)C1(O)C(F)(F)F` (centres undefined), the cell count in assay [1] is 747. The inhibition in assay [1] was 4.7% (inactive); in assay [3] it was -28% (inactive); in assay [7], 17.9% (inactive); in assay [8], 12.7% (inactive). The inhibition of aggregation in assay [2] was 0.2% (inactive). Also, the results for the nuclei count in assay [2] and in assay [3] were 82.6% and 86.8%, respectively. The fluorescence slope in assay [4] is -0.641 (inactive). For the same compound, in assay [5], the NADPH fluorescence slope is 1.4e-06 (inactive). In assay [6], the slope is 0.00675 (inactive).
Regarding `CC(C)Cn1c(N)c(C(=O)COC(=O)c2ccc3c(c2)OCCO3)c(=O)n(C)c1=O`, the cell count in assay [1] was 365. Moreover, the inhibition was -4.4% (inactive) in assay [1], -5.7% (inactive) in assay [3], -14.6% (inactive) in assay [7] and -49.5% (inactive) in assay [8]. The inhibition of aggregation in assay [2] is -5.7% (inactive). Besides, the results for the nuclei count in assay [2] and in assay [3] were 75.7% and 106%, respectively. The fluorescence slope in assay [4] is -0.575 (inactive). Besides, in assay [5], the NADPH fluorescence slope was -6.3e-05 (inactive). In addition, the slope in assay [6] is 0.0066 (inactive).
With `CC(C)Nc1ncnc2c1cnn2-c1ccccc1`, in assay [1], the cell count turned out to be 681. Moreover, the inhibition in assay [1] was -6.7% (inactive); in assay [3] it was -1.2% (inactive); in assay [7] it was -54.7% (inactive); in assay [8], -180% (inactive). In addition, the inhibition of aggregation in assay [2] is -56.3% (inactive). Moreover, the nuclei count is 3.7% in assay [2] and 114% in assay [3]. In assay [4], the fluorescence slope was -0.589 (inactive). Also, the NADPH fluorescence slope in assay [5] is -2e-05 (inactive). In addition, in assay [6], the slope is 0.00563 (inactive).

The inhibition is the relative decrease from the control value, in per cent.
